Reference: PubChem BioAssay (EPA / NIEHS)
Records with an inconclusive call do not appear. The source made the active and inactive calls. How the source made its calls: active means hit-call score of the fitted dose curve at least 0.9, where 1 is the maximum; inconclusive means response in the unintended direction; inactive means score below 0.9.

Target: Estrogen-related receptor gamma (Homo sapiens) (UniProt P62508)
Assay: ATG_ERRg_TRANS: Attagene TRANS-FACTORIAL HepG2 Assay for human Estrogen-Related Receptor gamma (ERRg) (AID 2282977);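 further: hits increase reporter signal over DMSO so potencies reflect activators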
Details: HepG2 Attagene TRANS reporter, ERRg transactivation
Summary of the method: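 HepG2 cells transiently transfected with multiplexed GAL4-UAS reporter units driven by chimeric NR-Gal4 proteins; 24 h exposure. Reporter mRNA quantified by RT-PCR, fluorescent labelling, HpaI digestion and capillary electrophoresis; gain of signal vs DMSO.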

Chain of Estrogen-related receptor gamma (Homo sapiens) (P62508 whole entry, looked up): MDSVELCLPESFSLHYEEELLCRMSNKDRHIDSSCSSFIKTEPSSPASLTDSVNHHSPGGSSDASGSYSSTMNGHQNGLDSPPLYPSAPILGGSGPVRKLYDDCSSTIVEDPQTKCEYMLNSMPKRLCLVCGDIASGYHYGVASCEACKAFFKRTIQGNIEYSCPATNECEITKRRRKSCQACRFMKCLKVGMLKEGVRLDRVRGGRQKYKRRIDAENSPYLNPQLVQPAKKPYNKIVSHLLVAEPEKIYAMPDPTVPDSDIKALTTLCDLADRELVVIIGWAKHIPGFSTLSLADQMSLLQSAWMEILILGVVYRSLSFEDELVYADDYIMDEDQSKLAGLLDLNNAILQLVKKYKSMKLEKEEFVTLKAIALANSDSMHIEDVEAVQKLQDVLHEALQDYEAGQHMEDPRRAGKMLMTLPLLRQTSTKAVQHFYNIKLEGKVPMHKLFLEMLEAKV

SMILES	outcome	AC50
CC1(C)COP(Oc2ccccc2)OC1	inactive	
O=C(N[C@H]1CN2CCC1CC2)c1ccc2c(c1)OCCO2	inactive	
C=CC(=O)OCC(COC(=O)C=C)(COC(=O)C=C)COC(=O)C=C		100 µM (active)
CCC(C)(C#N)N=NC(C)(C#N)CC (stereo not given)	inactive	
Clc1cccc(Cl)c1Cl	inactive	
CC(C)=CC1C(C(=O)OCc2cccc(Oc3ccccc3)c2)C1(C)C (stereo not given)	inactive	
O=[N+]([O-])c1c2ccccc2cc2ccccc12	inactive	
O=c1nc(O)n(Cl)c(=O)n1Cl	inactive	
O=S(=O)(F)C(F)(F)C(F)(F)C(F)(F)C(F)(F)F	inactive	
CC(C)(C)c1cc([N+](=O)[O-])cc(C(C)(C)C)c1O	inactive	
CN(C)c1ccc(N=O)cc1	inactive	

Target: Glucocorticoid receptor (Homo sapiens) (UniProt P04150)
Sequence (P04150 whole entry, looked up): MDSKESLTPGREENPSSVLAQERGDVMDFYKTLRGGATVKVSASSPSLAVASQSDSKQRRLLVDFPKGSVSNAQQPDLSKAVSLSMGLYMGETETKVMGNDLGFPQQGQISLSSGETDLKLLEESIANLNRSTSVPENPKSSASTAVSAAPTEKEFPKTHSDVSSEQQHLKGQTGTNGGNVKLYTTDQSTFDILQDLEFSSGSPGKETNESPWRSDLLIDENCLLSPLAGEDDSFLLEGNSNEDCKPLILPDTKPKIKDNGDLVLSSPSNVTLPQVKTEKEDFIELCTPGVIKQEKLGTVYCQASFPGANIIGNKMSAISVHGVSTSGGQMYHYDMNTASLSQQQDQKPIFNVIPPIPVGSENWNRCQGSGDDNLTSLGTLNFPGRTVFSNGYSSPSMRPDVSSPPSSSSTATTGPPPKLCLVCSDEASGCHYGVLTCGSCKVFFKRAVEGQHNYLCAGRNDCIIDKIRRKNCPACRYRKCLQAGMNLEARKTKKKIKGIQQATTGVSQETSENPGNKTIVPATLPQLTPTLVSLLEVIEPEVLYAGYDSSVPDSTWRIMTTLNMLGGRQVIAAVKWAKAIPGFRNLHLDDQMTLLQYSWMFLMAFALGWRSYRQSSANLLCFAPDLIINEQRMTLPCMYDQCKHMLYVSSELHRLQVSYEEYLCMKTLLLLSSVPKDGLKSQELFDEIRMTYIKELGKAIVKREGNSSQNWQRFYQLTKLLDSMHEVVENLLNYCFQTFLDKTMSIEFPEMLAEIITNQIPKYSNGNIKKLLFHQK
Assay: ATG_GR_TRANS: Attagene TRANS-FACTORIAL HepG2 Assay for human Glucocorticoid Receptor (GR) (AID 2282978);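 further: activators score as hits since higher reporter transcript over DMSO is fitted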
Details: HepG2 Attagene TRANS GR reporter, mRNA transcription
Summary of the method: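 Measurement of GAL4-UAS-driven reporter mRNA in human HepG2 liver cells 24 h post-dosing, using RT-PCR with fluorescent labelling and capillary electrophoresis; the transfected constructs report exogenous NR-GAL4 chimera activity, fitted upward against DMSO.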

SMILES	outcome	AC50
CC1(C)COP(Oc2ccccc2)OC1	inactive	
O=C(N[C@H]1CN2CCC1CC2)c1ccc2c(c1)OCCO2	inactive	
CCCSP(=S)(OCC)Oc1ccc(Cl)cc1Cl (stereo not given)	inactive	
COC(F)(C(F)(F)C(F)(F)F)C(F)(C(F)(F)F)C(F)(F)F (stereo not given)	inactive	
Brc1ccc(Oc2c(Br)cc(Br)cc2Br)c(Br)c1	inactive	
N#CCCC(Br)(C#N)CBr (stereo not given)	inactive	
NC(=O)c1ccc(N)nc1	inactive	
CCCCS(=O)(=O)Cl	inactive	
O=c1oc2ccccc2c(O)c1C(CC(O)c1ccc(-c2ccc(Br)cc2)cc1)c1ccccc1 (stereo not given)		173 µM (active)
C[C@]12CC[C@@H](O)C[C@@H]1CC[C@@H]1[C@@H]2CC[C@]2(C)C(=O)CC[C@@H]12	inactive	
N#Cc1ccncc1	inactive	
Cc1cc(C(C)(C)c2ccc(O)c(C)c2)ccc1O	inactive	
CN(C)c1ccc(N=O)cc1	inactive	

Target: Bile acid receptor (Homo sapiens) (UniProt Q96RI1)
Sequence (Q96RI1 whole entry, looked up): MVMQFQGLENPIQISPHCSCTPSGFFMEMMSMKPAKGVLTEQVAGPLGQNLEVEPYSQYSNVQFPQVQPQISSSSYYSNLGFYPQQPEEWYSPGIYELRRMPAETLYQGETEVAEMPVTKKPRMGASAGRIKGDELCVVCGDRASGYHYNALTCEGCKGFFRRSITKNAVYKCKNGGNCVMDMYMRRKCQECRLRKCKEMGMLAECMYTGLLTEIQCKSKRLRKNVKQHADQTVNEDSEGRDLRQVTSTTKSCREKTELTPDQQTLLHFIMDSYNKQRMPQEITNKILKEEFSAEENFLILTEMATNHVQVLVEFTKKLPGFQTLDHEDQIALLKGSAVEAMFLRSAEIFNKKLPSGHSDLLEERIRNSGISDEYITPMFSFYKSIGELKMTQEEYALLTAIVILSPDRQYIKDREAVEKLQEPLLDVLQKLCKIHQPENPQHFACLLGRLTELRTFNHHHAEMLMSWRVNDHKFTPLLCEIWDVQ
Assay: ATG_FXR_TRANS: Attagene TRANS-FACTORIAL HepG2 Assay for Farnesoid X Receptor (FXR) (AID 2282979);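 further: hits raise reporter mRNA above DMSO so AC50 marks FXR activation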
Details: HepG2 Attagene TRANS FXR-GAL4 reporter transcription
Summary of the method: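 Read-out: fluorescent reporter transcripts quantified by capillary electrophoresis after RT-PCR of total RNA. Source cells were HepG2 transiently carrying chimeric NR-GAL4 plus GAL4-UAS reporter units, dosed 24 h. Activity fitted upward relative to DMSO baseline.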

SMILES	outcome	AC50
CC1(C)COP(Oc2ccccc2)OC1	inactive	
CCOC(=O)CCN(SN(C)C(=O)Oc1cccc2c1OC(C)(C)C2)C(C)C	inactive	
OC(c1ccc(Cl)cc1)(c1ccc(Cl)cc1)c1cccnc1	inactive	
O=C(NC(=O)c1c(F)cccc1F)Nc1cc(Cl)c(Oc2ncc(C(F)(F)F)cc2Cl)c(Cl)c1	inactive	
Brc1ccc(Oc2c(Br)cc(Br)cc2Br)c(Br)c1	inactive	
N#CCCC(Br)(C#N)CBr (stereo not given)	inactive	
NC(=O)c1ccc(N)nc1	inactive	
CCCCS(=O)(=O)Cl	inactive	
O=c1oc2ccccc2c(O)c1C(CC(O)c1ccc(-c2ccc(Br)cc2)cc1)c1ccccc1 (stereo not given)	inactive	
O=C(O)C1(c2ccc3c(c2)OC[C@H](Cc2ccc(-c4ccccc4)cc2)[C@H]3O)CCCC1	inactive	
Cc1cc(C(C)(C)c2ccc(O)c(C)c2)ccc1O		4.72 µM (active)
N#Cc1ccccc1Cl	inactive	
O=S(=O)(F)C(F)(F)C(F)(F)C(F)(F)C(F)(F)F	inactive	
C=C(C)[C@@H]1CC=C(C=O)CC1	inactive	
COP(=S)(OC)Oc1cc(Cl)c(I)cc1Cl	inactive	
CN(C)c1ccc(N=O)cc1	inactive	
